This note sets out measurements from PubChem BioAssay (EPA / NIEHS).

Calls of active or inactive are those of the source. Rule for the calls: active = hit-call score of the fitted dose curve at least 0.9, where 1 is the maximum; inactive = score below 0.9.

This assay is described as follows: APR_HepG2_CellCycleArrest_24hr: Apredica 24-hour HepG2 Assay for Cell Cycle Arrest (AID 2282905).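 Note: cell cycle arrest scored as ratio of 2N to 4N nuclear DNA content.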 As to conditions: imaging, actives raise or lower the signal. The method, boiled down: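 HepG2, 24 hr dosing, 10-pt 0.39–200 uM in duplicate, 0.5% DMSO. Fixed 3.7% formaldehyde, permeabilized 0.5% Triton X-100, Hoechst 33342 2 ug/mL. Imaged 20x; nuclear DNA content quantified; bidirectional fit vs DMSO.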
In the case of `O=S(=O)(O)C(F)(F)C(F)(F)C(F)(F)C(F)(F)C(F)(F)C(F)(F)F`, the call was inactive.

As to `COc1ccc(O)c(C(C)(C)C)c1`, the molecule was called inactive.

Consider `Cc1ccccc1O`, for which the call was inactive.

With `CCOP(=S)(OCC)SCSC(C)(C)C`, the molecule was classed as inactive.

Consider `CC#Cc1cc(C)nc(Nc2ccccc2)n1`, for which the outcome was inactive.

Consider `CC(C)C(=O)OCC(C)(C)C(OC(=O)C(C)C)C(C)C` (stereo unspecified), for which the call was inactive.
